This is part of a sample that, as a whole, favours compounds with a hit. Of some 83,000 tested, about 20% had one in any assay.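 Percent growth is the endpoint: 0 to 100 indicates growth inhibition (40 means 60% inhibition), 0 means no net growth, and negative values indicate cell death.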 Unmarked numbers belong to inactive results. Calls of active or inactive are those of the source. How the source made its calls: active means growth percent below 10; inactive means the rest.
system: OVCAR-4 ovarian; test: NCI-60 one-dose screen, 48 h (100 = growth as untreated, 0 = no growth, -100 = all killed); conditions: 10 µM unless noted

| SMILES | growth |
| --- | --- |
| COc1ccc(C2C3CCc4ccccc4C3=NN2C(=O)c2cc(OC)c(OC)c(OC)c2)cc1O (configuration not stated) | 103% |
| CCOC(=O)c1ccc(NC(=O)NC2=NCCS2)cc1 | 70.6% |
| CC(C)COC(=O)NC(C)(C)C | 106% |
| Cn1c(=O)c2[nH]c(Cc3ccc4c(c3)OCO4)nc2n(C)c1=O | 88.2% |
| Nc1nc(N)c2c(n1)NC(c1sc(Cl)nc1Cl)CC(c1ccc3c(c1)OCO3)=N2 (configuration not stated) | 86% |
| Cc1ccccc1N1C(c2ccccc2)=NNC12C=CC(=O)c1c(O)cccc12 (configuration not stated) | 61.3% |
| Nc1nc(N)c2c(n1)NC(c1sc(Cl)nc1Cl)CC(c1ccccc1)=N2 (configuration not stated) | 94% |
| C=C1NC(=O)C(C(C)CC)NC(=O)C2CSCC(NC(=O)CCC(=O)O)C(=O)NC(Cc3ccccc3)C(=O)NC(C)C(=O)NC(CC(C)CC)C(=O)NC(C(=O)NC(Cc3ccccc3)C(=O)N3CCCC3C(=O)N2)C(C)OC(=O)C(CO)NC(=O)C(C(O)COC)N(C)C(=O)C(C(C)C)NC(=O)C(CC(C)CC)NC1=O (configuration not stated) | 55.6% [6 µM] |
| Cc1nc2c(-c3cnc(N)nc3)nc(N3CCOCC3)nc2n1C(C)C | -3.01% (active) |
| C=CC[C@]1(O)CC[C@H]2[C@@H]3CCc4cc(O)ccc4[C@H]3CC[C@@]21C | 94.3% |
| COS(=O)(=O)CCN(CCOS(C)(=O)=O)S(C)(=O)=O | 107% |
| Cc1nc2ccc(Nc3nc(NCCN4CCOCC4)nc(Nc4ccc(F)cc4)n3)cc2n1Cc1ccccc1 | 98.1% |

— PubChem BioAssay (NCI)
